Screening results as filed in PubChem.
Hits are enriched below; roughly 1.6% of the tested compounds scored in any of these assays.
KCNQ2 block: inhibitors of rat KCNQ2 potassium channel. O88943. CHO-K1 KCNQ2, FluxOR thallium flux, 20 min; active compounds read low. B-score at 10 µM. actives 1.1% (n = 310,000);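 active = fluorescence ratio B-score at most minus 3 library SDs, with starting brightness B-score within 2 library SDs, cut at about -5.5 in these data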
Target sequence (O88943 whole entry, looked up): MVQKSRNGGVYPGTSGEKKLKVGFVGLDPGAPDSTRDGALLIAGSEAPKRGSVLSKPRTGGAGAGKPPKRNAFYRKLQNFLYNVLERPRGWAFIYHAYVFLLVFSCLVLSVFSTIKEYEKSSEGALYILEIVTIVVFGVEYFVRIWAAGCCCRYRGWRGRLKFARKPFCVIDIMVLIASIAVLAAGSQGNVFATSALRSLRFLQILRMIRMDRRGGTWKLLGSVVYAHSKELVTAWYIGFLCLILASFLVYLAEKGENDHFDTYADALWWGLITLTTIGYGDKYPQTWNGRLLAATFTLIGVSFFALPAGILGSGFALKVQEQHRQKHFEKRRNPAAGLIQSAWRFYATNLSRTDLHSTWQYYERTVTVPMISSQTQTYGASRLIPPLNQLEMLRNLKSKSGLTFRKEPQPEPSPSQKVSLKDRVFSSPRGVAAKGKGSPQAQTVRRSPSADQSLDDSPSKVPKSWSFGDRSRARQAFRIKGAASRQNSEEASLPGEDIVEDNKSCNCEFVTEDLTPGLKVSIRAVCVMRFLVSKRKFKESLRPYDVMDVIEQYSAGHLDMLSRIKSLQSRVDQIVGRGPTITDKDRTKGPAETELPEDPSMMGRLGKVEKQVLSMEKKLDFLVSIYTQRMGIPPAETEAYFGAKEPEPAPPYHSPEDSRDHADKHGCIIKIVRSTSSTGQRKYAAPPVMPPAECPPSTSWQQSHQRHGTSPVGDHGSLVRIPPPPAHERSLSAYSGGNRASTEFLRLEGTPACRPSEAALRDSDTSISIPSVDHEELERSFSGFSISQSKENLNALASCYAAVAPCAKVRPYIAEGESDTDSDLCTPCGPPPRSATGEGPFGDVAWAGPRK
KCNQ2 enhance: potentiators of rat KCNQ2 potassium channel; O88943; CHO-K1 KCNQ2, FluxOR thallium flux fluorescence; active compounds read high; B-score at 10 µM; actives 0.54% (n = 310,000); AID 2239;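 active = fluorescence ratio B-score at least 3 SD of library B-scores, with initial fluorescence B-score within 3 of them, cut at about 5.3 in these data; same plate scores as AID 2156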;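 note: B-score of peak minus minimum over baseline fluorescence ratio after K+ and Tl+ stimulus; positive B-score means potentiation of KCNQ2 with more thallium influx and brighter signal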
* = called active by the depositor; i = inactive; · = not tested or not shown.

SMILES	KCNQ2 block	KCNQ2 enhance
CCOC(=O)c1cc(C)sc1NC(=O)C(c1ccccc1)c1ccccc1	-6*	-6
Cc1c(C(=O)NC2CCC(C)CC2)oc2ccccc12 (stereo not drawn)	i	·
Cc1ccc(CNC(=O)CNS(=O)(=O)c2ccc(Br)s2)cc1	i	·
CCCNC(=O)c1ccc(N2CCC3(CC2)CC(c2cccc(Br)c2)=NO3)c(NC(=O)c2ccc(Cl)c([N+](=O)[O-])c2)c1	i	·
COc1c(CC=C(C)C)cc(C2CC(=O)c3c(O)cc(O)cc3O2)cc1CC=C(C)C (stereo not drawn)	-5.6*	-5.6
COc1ccc(/C=C2\C(=O)N(Cc3ccc(F)cc3)CC(=O)N2Cc2ccccc2)cc1	-6.1*	-6.1
Cc1ccc(SCC(=O)N/N=C/c2ccco2)cc1	i	3.6
CCN(CC)c1ccc(C=NCCNS(=O)(=O)c2ccc(C)cc2)cc1	i	0.47
Cc1ccc(S[C@@H](CCN2CC[C@H](NC(=O)OCc3ccccc3)CCC2=O)c2ccccc2)cc1	-6.9*	-6.9
CN(CC(=O)Nc1cccc(F)c1)C(=O)c1ccccc1CCc1ccccc1	-6.2*	-6.2
CCn1c(=O)n(CCOC)c(=O)c2c3c(sc21)CCCC3	i	0.3
Clc1ccc(-c2nnc(-c3ccccc3)c(-c3c[nH]c4ccccc34)n2)cc1	i	1.1
Cc1ccc(C)c(NS(=O)(=O)c2cc(C(=O)Nc3ccccc3-c3ccccc3)ccc2C)c1	-6.2*	-6.2
O=C1OCCC1Sc1nc2ccccc2c(=O)n1Cc1ccc(F)cc1 (stereo not drawn)	i	6.3*
Cc1cc(Cl)c2oc(C(=O)N3CCN(C(=O)c4ccco4)CC3)c(C)c2c1	i	2
Cc1nc(N2CCN(S(=O)(=O)c3ccccc3C#N)CC2)c2c(-c3cccs3)csc2n1	i	·
CCOC(=O)C1(CC2CC2)CCN(C(=O)c2cccnc2C)CC1	-6.4*	-6.4
O=C(NCC(c1ccco1)N1CCc2ccccc2C1)c1ccccc1Br (stereo not drawn)	i	·
Cc1cccc(N2CCN(C(=O)c3cn(C)c(=O)c4c3c3ccccc3n4C)CC2)c1C	i	·
CCOC(=O)CSc1ncc(OC)c(Sc2ccc(Cl)cc2)n1	i	·
CCCCn1c(N)c(N(CC(C)C)C(=O)C2CCN(S(=O)(=O)c3ccc(Cl)cc3)CC2)c(=O)[nH]c1=O	i	0.13
Cc1ccc(F)cc1NC(=O)COC(=O)COc1ccc(C#N)cc1	i	0.97
Cc1cccc(C)c1OCc1nc2ccccc2[nH]1	-5.7*	-5.7
CCC(C)c1ccc(N(CC(=O)NC(C)(C)C)C(=O)CNC(=O)c2cccs2)cc1 (stereo not drawn)	i	·
O=C(Nc1ccccc1N1CCCC1)c1cc(S(=O)(=O)N2CCOCC2)ccc1Cl	-5.9*	-5.9
SMILES	KCNQ2 block	KCNQ2 enhance
COc1ccc(NC(=O)CSCC(=O)Nc2ccccc2N2CCCC2)cc1	i	0.75
O=C(COC(=O)/C=C/c1ccc(S(=O)(=O)N2CCc3ccccc32)cc1)NC1CCS(=O)(=O)C1 (stereo not drawn)	i	·
Clc1ccc(-c2nnc(-c3ccccc3)c(N3CCSCC3)n2)cc1	-6*	-6
Cc1ccc(CNC(=O)CCS(=O)(=O)c2ccc(Cl)cc2)cc1	i	·
C(=N\n1cnnc1)/c1ccccn1	i	·
Cc1cc(C)c(OCCNCc2ccccc2)c(C)c1	i	·
COc1ccc(C(CNC(=O)c2cccc(NS(=O)(=O)c3ccc(Br)cc3)c2)N(C)C)cc1 (stereo not drawn)	i	·
Cc1ccc(OC(=O)c2ccc(Cl)c([N+](=O)[O-])c2)cn1	i	0.09
O=C(/C=C/c1ccc(-c2ccccc2[N+](=O)[O-])o1)c1ccc(Br)cc1	-7.2*	-7.2
CCC(c1nnc(SCc2nc3ccccc3s2)n1Cc1ccccc1)N(C)C (stereo not drawn)	-6.3*	-6.3
COc1ccccc1OCC(=O)NCCSCc1ccc(Cl)cc1	-5.6*	-5.6
COc1ccc(-c2c[n+]3c4n2CCCCC4=C(c2ccccc2)C3)cc1	-6.2*	-6.2
CCCC1CC(C(=O)NC(C(C)Cl)C2OC(SC)C(O)C(O)C2O)N(C)C1 (stereo not drawn)	i	0.47
O=C(Nc1cccc(C(F)(F)F)c1)c1csc(-c2ccncc2)n1	i	0.48
CCCCn1c(N)c(N(CCC(C)C)C(=O)c2ccc(N3CCCC3=O)cc2)c(=O)[nH]c1=O	i	0.9
CC(C)c1ccc(C2CC(=O)c3cnc(N4CCc5ccccc5C4)nc3C2)cc1 (stereo not drawn)	i	·
O=[S@]1Oc2ccccc2-c2ccccc21	i	0.4
COc1ccc(CC(=O)Nc2cccc(-c3nnc(-c4cccc(C)c4)o3)c2)cc1OC	-7*	-7
COC(=O)c1cc(-c2ccc(C)o2)nc2ccccc12	i	·
Cc1cc(C)n(C(C)CC(=O)Nc2ccc3c(c2)OCCO3)n1 (stereo not drawn)	i	0.34
CSc1nsc(SCC(=O)Nc2cccc(C(=O)O)c2)n1	i	·
COc1ccccc1C1CN(c2ccc(F)cc2F)N=C1c1cccs1 (stereo not drawn)	-7.8*	-7.8
CCCOc1ccc(CNC(=S)Nc2ccccc2)cc1Cl	i	0.21
Cc1cc(C)cc(OCC(=O)Nc2ccncc2)c1	i	0.62
CCCCN(C)Cc1c(C(=O)N2CCc3ccccc3C2)nc2ccc(Cl)cn12	-5.6*	-5.6
SMILES	KCNQ2 block	KCNQ2 enhance
COc1ccc(Cl)cc1NC(=O)C(C)N1CCN(c2ccccn2)CC1 (stereo not drawn)	i	·
COc1ccc(CNC(=O)CN(C(=O)c2snc(C(N)=O)c2N)c2ccc(OC)c(OC)c2)cc1	i	0.54
CC(C)(C)C(=O)[C@H]1[C@H](c2ccccc2)[C@@]2(N=C(c3ccccc3)OC2=O)C2c3ccccc3C=NN21 (stereo partly drawn)	-6.2*	-6.2
CCn1c(CSCc2ccc(C)cc2)nnc1SCC(=O)N1CCN(c2ccccc2)CC1	-7.8*	-7.8
CCCCNC(=S)N/N=C/C1=CCC2CC1C2(C)C (stereo not drawn)	i	5.4*
O=c1[nH]c2cc3c(cc2cc1C(c1nnnn1C1CCCC1)N1CCSCC1)OCCO3 (stereo not drawn)	i	0.87
C=CCn1c(COc2ccccc2)nnc1SCC(=O)N/N=C/c1cc(Cl)ccc1O	-6.4*	-6.4
CC(C)N(Cc1nc(-c2ccc(Cl)cc2)no1)C(=O)C(c1ccccc1)c1ccccc1	-6.2*	-6.2
COc1cc2c(=O)n(CCC(=O)NCC3CCCO3)c(=O)n(CC(=O)c3ccc(Cl)cc3)c2cc1OC (stereo not drawn)	i	0.56
O=C(c1cnn2c(C(F)(F)F)cc(-c3ccco3)nc12)N1CCc2ccccc2C1	-7*	-7
CC(=O)c1cnc2c(-c3ccc(Cl)cc3)c(C)nn2c1C	-5.8*	-5.8
O=C(NC1CCCC1)C(c1ccccc1F)N(C(=O)c1csnn1)c1ccccc1 (stereo not drawn)	i	·
COc1ccc(Cl)cc1NC(=O)CN(C)CC(=O)Nc1cc(OC)c(OC)c(OC)c1	i	0.1
O=C(COc1ccccc1F)NCc1nc2ccccc2[nH]1	i	·
Cc1ccc(CNC(=O)CCSCc2ccc(C)cc2)cc1	i	·
O=C(NCc1ccco1)c1ccc(-c2ccc(Cl)cc2)o1	i	·
CSCCC(NS(=O)(=O)c1ccccc1F)C(=O)N1CCCCCCC1 (stereo not drawn)	i	·
CC(=O)Nc1cccc(C(=O)OCC(=O)N2CCC(c3ccccc3)=N2)c1	i	·
O=C(COc1ccccc1)OC(C(=O)c1ccccc1)c1ccccc1 (stereo not drawn)	i	1.7
